This note sets out measurements from PubChem BioAssay.

Structures are written as SMILES. The source made the active and inactive calls. No rule for the calls is given here.

The nature of this experiment: Brca1-Bard1 BiLC signal decrease – luminescence, single concentration, counter-screen for Mdm2/MdmX interaction inhibitor project, confirmation (AID 504668). The conditions noted are these: Brca1/Bard1 bimolecular luciferase complementation counterscreen, at 8 µM, stronger effect = higher value. A general note: Counterscreens check selectivity or assay interference.
What is called inhibition is the change of the read-out against control, counted positive when it falls. As for `Cc1cc(C2CCCCC2)n(O)c(=O)c1`, the inhibition was 32.2% (active).
As for `COc1ccc2c(C(=O)CCl)c[nH]c2c1`, the inhibition is 24.1% (active).
Regarding `CCn1c(C)cc(C(=O)CN2C(=O)c3ccccc3S2(=O)=O)c1C`, the inhibition was 23.2% (active).
Then `O=C(NNC(=O)c1ccccc1OCc1ccc(F)cc1)c1ccccc1O`, with 31.1% (active); and `C[C@@]12C(=O)Nc3ccccc3C(=O)N1[C@H]1c3cc(Br)ccc3OC[C@@H]1[C@@H]2c1ccccc1`, with 30.8% (active); and `O=[N+]([O-])c1cc(-c2nc(-c3ccncc3)no2)ccc1Cl`, with 23.3% (active).
Then `CCCCC(=O)NC(c1ccc(N(C)C)cc1)c1ccc2cccnc2c1O` (stereo not given), with 23.7% (active); and `Cc1cc(C)cc(OCc2nc3ncc(Br)cc3[nH]2)c1`, with 30.8% (active); and `CC(=O)/C(C#N)=C1\NC(=O)C(Cc2cc(Cl)ccc2Cl)S1` (stereo not given), with 31.2% (active).
The result for `O=C(N/N=C(\Cc1ncc[nH]1)c1ccccc1)c1cccnc1` reads 33.1% (active).
For the compound `COc1ccc(-n2c(SCC(=O)Nc3ncc(Cl)cc3Cl)nc3ccccc32)cc1`, the inhibition is 29.2% (active).
In the case of `COc1ccc(C(=O)Nc2nc3c(s2)CCCC3)cc1S(=O)(=O)N1CCCc2ccccc21`, the inhibition is 23.4% (active).
The result for `Cc1ccc(C(=O)Nc2nc(-c3ccccn3)cs2)cc1S(=O)(=O)N1CCOCC1` reads 23.2% (active); that for `CCc1ccc(/C=C/C(=O)c2c(C)cc(C)[nH]c2=O)cc1`, 30.6% (active); that for `COc1ccc(C2=Nn3c(nnc3-c3ccccc3F)SC2)cc1OC1CCOC1` (stereo not given), 33.4% (active).
The result for `Cc1ccc(-n2nc(C)c(NC(=O)CCl)c2C)cc1C` reads 34% (active); that for `CCn1c(-c2ccc(C)cc2)nn(CC(=O)NCCc2ccccc2)c1=S`, 31.4% (active).
On to `O=C(Nc1ccc(N2CCCCC2)cc1)c1ccccn1`, for which the inhibition is 27.9% (active).
For the compound `O=C(Nc1ccncc1NC(=O)c1cccc([N+](=O)[O-])c1)c1cccc([N+](=O)[O-])c1`, the inhibition was 31% (active).
Then `COC(=O)c1cccc(C23CC4(C2)[C@H](CN(Cc2ccc(C(F)(F)F)cc2)[C@@H]4c2ccccc2)C3c2ccc(C(F)(F)F)cc2)c1` (stereo not given in full), with 23.6% (active); and `C=CCc1cccc(/C=N/NC(=O)c2ccc3nc[nH]c3c2)c1O`, with 26.2% (active).
As for `COc1ccccc1OCC(=O)N/N=C/c1c(O)ccc2ccccc12`, the inhibition is 27.8% (active).
Consider `CCOc1ccccc1Nc1nnc(SC(C)C(=O)Nc2nc(-c3ccccc3)cs2)s1` (stereo not given), for which the inhibition is 35.2% (active).
The result for `Oc1c(CN2CCN(c3ccccn3)CC2)cc(Cl)c2cccnc12` reads 28% (active); that for `CCOC(=O)c1sc(NC(=O)Nc2cccc(Cl)c2)cc1C`, 34.4% (active).
Then `COc1cc(NC(=S)NC(=O)c2ccc(C(C)(C)C)cc2)ccc1NC(=O)c1cccs1`, with 27.7% (active); and `c1ccc(CNc2nc(-c3ccccn3)nc3ccccc23)cc1`, with 23.3% (active); and `O=C(N/N=C(\Cc1ncc[nH]1)c1ccccc1)c1ccccc1`, with 24.8% (active).
`Cc1ccc(N=c2c([N+](=O)[O-])nn(-c3ccc4c(c3)OCCO4)n2O)cc1F`: the inhibition was 23.7% (active).
Then `O=C(N/N=C/c1ccccc1O)c1cccc(C(F)(F)F)c1`, with 35.8% (active); and `Oc1ccc(CNc2ccccc2F)c2cccnc12`, with 30.8% (active).
As to `NC(=O)c1sc2nc3c(c(-c4ccco4)c2c1N)CCC3`, the inhibition was 24.9% (active).
Then `N=c1n(CCO)c2ccccc2n1CCOc1ccc(Cl)cc1Cl`, with 25.4% (active).
Regarding `Cc1ccc2cccc(NS(=O)(=O)c3ccccc3)c2n1`, the inhibition is 23.1% (active).
Turning to `CCOc1cc(/C=N/N=C(\N)c2nonc2N)cc(Br)c1OCc1cccc2ccccc12`, the inhibition is 33.4% (active).
Then `CC(Oc1ccc(F)cc1)C(=O)Nc1nc(-c2ccccn2)cs1` (stereo not given), with 35.6% (active); and `Oc1c(C(c2cccs2)N2CCN(c3ccccc3)CC2)ccc2cccnc12` (stereo not given), with 23.1% (active); and `Cc1ccc(CSC(Nc2ccc(F)cc2)=C(C#N)C#N)cc1`, with 24.3% (active).
The result for `O=C(c1ccc(S(=O)(=O)c2ccccc2Cl)c([N+](=O)[O-])c1)N1CCN(Cc2ccccc2)CC1` reads 29.6% (active); that for `COc1ccc(Oc2ccc(/C=C/C(=O)c3cccc(OC)c3)cc2[N+](=O)[O-])cc1`, 26.2% (active).
